According to publication PMC4242493, “Sequence specificity incompletely defines the genome-wide occupancy of Myc”:
Over roughly 33,000 sequences, “normalized occupancy” has its median near 0.075; the highest 2% begin near 0.095. Many of the other results were omitted from the sample, so the highest values are more common in it than they were.

What follows are sequences tested against MaxL homodimer (Homo sapiens, UniProt P61244 1-160) (assay: universal protein-binding microarray (PBM); PBS-based mixture, 10 nM His-tagged protein dimer, 2% milk, 200 ng/uL BSA, 50 ng/uL salmon testes DNA, 0.02% TX-100; detection with Alexa 488 anti-His antibody;; high values mean tight binding). Conditions: protein: recombinant; tags: C-terminal His-tag (pET21a); chain copies: 2; dsDNA, one strand shown.
Chain of MaxL homodimer (P61244 whole entry): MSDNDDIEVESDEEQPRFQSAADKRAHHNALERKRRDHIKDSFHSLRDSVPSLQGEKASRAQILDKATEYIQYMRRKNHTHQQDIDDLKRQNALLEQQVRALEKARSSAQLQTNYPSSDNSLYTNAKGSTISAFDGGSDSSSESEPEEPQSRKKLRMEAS
In short: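 His-tagged protein dimer at 10 nM was bound to Agilent 4 x 44 K 'all 10-mer' universal arrays and detected with 10 ng/μL fluorophore-conjugated anti-His antibody on a GenePix 4400A, giving an intensity per 8-mer. Binding occupancy normalises each intensity to the top-ranked one.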

Sequence	binding signal
CACCCACA	0.0789 normalized occupancy
GTTAGAAA	0.0757 normalized occupancy
AATTGCCA	0.0744 normalized occupancy
GCAGAATA	0.0753 normalized occupancy
CATGCCGA	0.102 normalized occupancy
CACACCCA	0.0877 normalized occupancy
AGTACTAA	0.0769 normalized occupancy
ACCTAACC	0.0792 normalized occupancy
AAGGTGAC	0.0729 normalized occupancy
AGATGAGG	0.0788 normalized occupancy
CGAGGTGA	0.0813 normalized occupancy
TCGTGTAA	0.0836 normalized occupancy
ACCCACGG	0.0796 normalized occupancy
GATATAAA	0.0756 normalized occupancy
GTTCTCTA	0.0731 normalized occupancy
GTGCATCA	0.0868 normalized occupancy
TACGAACA	0.0754 normalized occupancy
CAGTTATA	0.0794 normalized occupancy
CAGCATAG	0.0739 normalized occupancy
GTTTGGAA	0.0754 normalized occupancy
CCTAGAAC	0.0744 normalized occupancy
CCGCATCC	0.0787 normalized occupancy
CGCACGCG	0.121 normalized occupancy

Sequence	binding signal
GGCATGCA	0.109 normalized occupancy
AAGGCATT	0.0725 normalized occupancy
GGGTGCTA	0.0789 normalized occupancy
CATTTGAG	0.0913 normalized occupancy
TCTTATCA	0.0736 normalized occupancy
TGTTACAA	0.0777 normalized occupancy
CATGCTCC	0.105 normalized occupancy
GTACGTGA	0.078 normalized occupancy
GCATGACC	0.0988 normalized occupancy
AATGCGTC	0.0736 normalized occupancy
AACAAATT	0.0736 normalized occupancy
TCCTAAGA	0.0773 normalized occupancy
AGCACGCC	0.0846 normalized occupancy
ACCGTGAT	0.0871 normalized occupancy
CTACACGA	0.0821 normalized occupancy
ACCGTGGA	0.0797 normalized occupancy
GAACGTGC	0.0931 normalized occupancy
ACGTGCAA	0.098 normalized occupancy
AGCGTGAA	0.0854 normalized occupancy
CGTACGGC	0.0778 normalized occupancy
ACGCCGAA	0.0725 normalized occupancy
ACATGACA	0.089 normalized occupancy
GTGTGGGA	0.0899 normalized occupancy

Sequence	binding signal
CCCCAAAA	0.0734 normalized occupancy
ACCAGAAC	0.0763 normalized occupancy
CCCTAAAA	0.076 normalized occupancy
CCACGCGC	0.157 normalized occupancy
GACGCATA	0.0777 normalized occupancy
CCAGGTAA	0.0729 normalized occupancy
CGCCATCC	0.077 normalized occupancy
AAGCGTGT	0.0967 normalized occupancy
AGACCATC	0.0766 normalized occupancy
CACGTTAC	0.115 normalized occupancy
GATGTGGA	0.0847 normalized occupancy
GTCATCGA	0.0798 normalized occupancy
ACGTGGGC	0.1 normalized occupancy
ATTGAACG	0.082 normalized occupancy
ACGCCATG	0.102 normalized occupancy
CAGGTCAG	0.0752 normalized occupancy
CGAGGGCA	0.0765 normalized occupancy
CACATGGG	0.166 normalized occupancy
ATAGCGCC	0.0747 normalized occupancy
ATAAGCTG	0.0801 normalized occupancy
AAAAGGGA	0.0725 normalized occupancy
ATGCATGA	0.0997 normalized occupancy
GCCCACGC	0.0978 normalized occupancy

Sequence	binding signal
CGGACCCC	0.0732 normalized occupancy
AATGGTCA	0.0816 normalized occupancy
AGCACACA	0.0906 normalized occupancy
ATACCACA	0.089 normalized occupancy
ACTCGTGC	0.0933 normalized occupancy
AGTCACAC	0.0886 normalized occupancy
AACTTGCC	0.0757 normalized occupancy
AAGCGTGA	0.0961 normalized occupancy
CATGTTTC	0.0831 normalized occupancy
AGGTCACG	0.082 normalized occupancy
AGCAGACA	0.0774 normalized occupancy
CTAGCTAC	0.0765 normalized occupancy
GATGCTCA	0.0734 normalized occupancy
ACACCACG	0.0983 normalized occupancy
ACGGGACA	0.0774 normalized occupancy
GGACGTGA	0.0764 normalized occupancy
AAACAGCA	0.0759 normalized occupancy
AAACCTTA	0.0742 normalized occupancy
ACGTGCTG	0.0935 normalized occupancy
CAAGCGAG	0.0757 normalized occupancy
TGTAACAA	0.0771 normalized occupancy
CCACGCCG	0.0985 normalized occupancy
GCATGCGC	0.121 normalized occupancy

Sequence	binding signal
AAGCACGT	0.102 normalized occupancy
CACGCCTA	0.0938 normalized occupancy
GGTAACCA	0.0775 normalized occupancy
AAGCGTTC	0.0728 normalized occupancy
TGCGCCCA	0.0758 normalized occupancy
CAACCGTC	0.075 normalized occupancy
AGCCAACA	0.0808 normalized occupancy
CAGCCGCA	0.0718 normalized occupancy
AACGAGTA	0.077 normalized occupancy
AATATGGG	0.0882 normalized occupancy
AGTCAGCG	0.0777 normalized occupancy
ACGACGTA	0.0786 normalized occupancy
AAACGCGT	0.08 normalized occupancy
CCATATCG	0.083 normalized occupancy
GAAACGCC	0.0758 normalized occupancy
AACCCATG	0.0961 normalized occupancy
GTCAGCAC	0.0806 normalized occupancy
AGCTGACA	0.0754 normalized occupancy
ATTGTCTG	0.0774 normalized occupancy
ATGTGCGC	0.0928 normalized occupancy
AAAGCGTG	0.11 normalized occupancy
